Screening data from PubChem.
Sampled rows, rich in hits. Any-hit rate of the full collection: about 3.7%.
DRV1 agonist – activates human resolvin D1 receptor GPR32; CHO-K1 GPR32 beta-arrestin PathHunter luminescence, 90 min; zero percent set by DMSO-only wells; activation, % at 76.9 µM; O75388; AID 1346428; 48,000 compounds, 2.5% hits;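 active means activation of at least 60% and not above a set upper limit, about 1 call in 100 departs from these limits; inconclusive means activation of 40% to 60%, or above that upper limit; inactive means activation under 40%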; further: 0% is about no effect
Target sequence (O75388 whole entry, looked up): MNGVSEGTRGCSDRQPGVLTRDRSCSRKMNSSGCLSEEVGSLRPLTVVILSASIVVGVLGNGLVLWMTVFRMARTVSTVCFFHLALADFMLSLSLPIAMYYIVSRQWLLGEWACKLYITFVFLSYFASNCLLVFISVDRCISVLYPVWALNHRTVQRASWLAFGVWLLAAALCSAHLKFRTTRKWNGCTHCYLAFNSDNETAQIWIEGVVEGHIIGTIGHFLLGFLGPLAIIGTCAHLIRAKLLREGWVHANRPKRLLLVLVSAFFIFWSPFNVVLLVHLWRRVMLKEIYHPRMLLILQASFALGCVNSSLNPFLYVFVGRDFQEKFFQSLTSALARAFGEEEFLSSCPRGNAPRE
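GPR32 activation in stably transfected CHO-K1 cells, detected as beta-arrestin recruitment by enzyme-fragment complementation. Compound exposure: 90 min, 37 °C.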
HTT promoter inh – HTT promoter inhibition | HEK293 HTT promoter firefly luciferase reporter, 24 h | Potency, µM (top dose mostly 57.5 µM), for inactives: at the highest dose activity change, negative = inhibition, usual class: inhibitors | 48,000 compounds, 0.93% hits; further: potency means the concentration at half of the fitted maximal effect; nearly all actives have a fitted effect of over 50% in size
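Firefly luciferase signal from promoter-reporter HEK293 cells was scaled between vehicle (0%) and zero RLU (-100%). Compounds were tested at final concentrations of up to 57.5 uM over 24 h at 37 degrees C. PTC124 at 50 uM final served as control inhibitor.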
HTT-AS act – HTT-AS promoter activation; HEK293 HTT-AS promoter firefly luciferase reporter, 24 h; response scale: percent change from vehicle, -100% = no light; Potency, µM (series often up to 57.5 µM), without a hit: top-dose activity change, positive = activation, most hits filed as activators; 48,000 compounds, 0.24% hits; AID 1508624; further: potency means the concentration at half of the fitted maximal effect; nearly all actives have a fitted effect of over 55% in size
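HEK293 luciferase promoter-reporter cells (2,500/well) plated 24 h, then compounds added at up to 57.5 uM final for 24 h at 37 °C. Firefly luminescence by Dual-Glo, normalized to vehicle (0%) and zero RLU (-100%).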
* marks the source's active call; other numbers are inactive results; ? = inconclusive; · = not tested or not shown; ! = not active in a repeat; [ ] = another dose, or the depositor's remark. Unless noted, the call rests on the fitted dose curve; in most records, active means well fitted curve in the direction sought with a large enough effect; inconclusive means small, poorly fitted or top-dose-only effect, or another doubt; inactive means no such curve, though single readings can be large; an effect the other way counts as inactive or inconclusive.

SMILES | DRV1 agonist | HTT promoter inh | HTT-AS act
O=C(CC(c1cccs1)N1Cc2ccccc2C1=O)Nc1cccc(F)c1 (configuration not stated) | 61.1* | ? | -35.0%
N#CC(=C(N)Sc1ccc(N)cc1)c1ccccc1C(F)(F)F | · | -3.8% | -10.5%
CC(=O)O[C@H]1CC[C@@]2(C)C(=CC[C@@H]3[C@@H]2CC[C@]2(C)C(C(C)=O)=CC[C@@H]32)C1 | 1.7 | -4.2% | -5.3%
Clc1ccc(-c2noc3ncnc(NC4CCCCC4)c23)cc1 | 28.5 | ? | -26.3%
O=C(CSc1ncc(S(=O)(=O)c2ccc(Cl)cc2)c(=O)[nH]1)Nc1cccc(C(F)(F)F)c1 | 113.2* | -4.4% | -1.7%
CC(=O)OCC(=O)Nc1cc(C#N)cc(NC(=O)COC(C)=O)c1Cl | 11.8 | -3.7% | -4.1%
OC1(c2ccccc2)CCNCC1 | -26.5 | -4.4% | -3.0%
CCOc1ccc(C(=O)NCCc2csc(-c3cccc(F)c3)n2)cc1OCC | 3.1 | -36.4% | -21.1%
Cc1ccc(C)c(N2CCN(S(=O)(=O)c3c(C(=O)N4CCC(C)CC4)c(C)n(C)c3C)CC2)c1 | -33.4 | ? | -23.9%
Cc1cccc(N2CCN(C(=O)Cn3c(C)c4cnn(-c5ccccc5)c(=O)c4c3C)CC2)c1C | -3.7 | 10µM* | -49.0%
COCCCN1C(=O)c2[nH]nc(-c3ccccc3O)c2C1c1ccc(OCc2ccccc2)cc1 (configuration not stated) | 25.5 | ? | -33.9%
CN1C(=O)c2ccccc2Sc2ccc(NC(=O)NCc3cccc(Cl)c3)cc21 | 1.4 | ? | -37.8%
Cc1oc(-c2ccc(C(=O)Nc3ccc(F)cc3)cc2)nc1COc1ccccc1 | 28.7 | ? | -19.7%
Clc1ccc2c(N3CCN(CCCN4CCN(c5ccnc6cc(Cl)ccc56)CC4)CC3)ccnc2c1 | · | 34.7%[25.2 µM] | ?
Cc1ccc(S(=O)(=O)N(CC(O)Cn2c3ccccc3c3ccccc32)c2cccc(C(N)=O)c2)cc1 (configuration not stated) | 85.6* | ? | -50.9%
COc1ccc(NC(=O)CN(C)S(=O)(=O)c2ccc3[nH]c4c(c3c2)CCCC4)cc1OC | 3.5 | ? | -26.1%
Cc1ccc(O)c(NC(=O)c2ccc(Br)c(S(=O)(=O)N3CCCCC3)c2)c1 | -3.7 | 20µM* | -42.0%
OCCN1CCN(CCCN2c3ccccc3Sc3ccc(C(F)(F)F)cc32)CC1 | -14.4 | -14.7% | -28.7%
COc1ccc(-c2nc(CNC(=O)Nc3ccccc3)c(C)o2)c(OC)c1 | 64.7* | -13.6% | -3.0%
COc1ccc(Nc2c3c(nc4nncn24)CCC3)cc1OC | 93.3* | -28.2% | -27.4%
COc1cccc(CNC(=O)Cn2nc(-c3ccc(C)cc3)ccc2=O)c1 | -10.9 | -7.1% | -1.1%
COc1cc(OC)cc(C(=O)NCC(c2cccs2)S(=O)(=O)c2ccc(F)c(C)c2)c1 (configuration not stated) | -12.2 | 0.9% | 6.0%
Cc1cc(CN2CCN(c3ccccc3F)CC2)cs1 | 101.6* | -11.5% | -0.1%
Cc1ccc2c(CNCCc3ccccc3)c(C(=O)O)n(Cc3ccccc3C)c2c1 | 65.5* | -7.6% | -20.0%
Cc1ccc(Cc2nc3ccccc3nc2SCC(=O)NCCC(C)C)cc1 | -16.7 | 0.0% | -9.3%
SMILES | DRV1 agonist | HTT promoter inh | HTT-AS act
COc1cc(C(C)C)c2c(c1)S(=O)(=O)N(COc1cc(=O)n3cccc(OCCN4CCCCC4)c3n1)C2=O | · | -17.3% | -28.1%
O=C(Nc1ccc(Br)cc1)c1ccc(Cl)c(S(=O)(=O)N2CCCCCC2)c1 | ? | ? | -27.6%
CCCCN(c1ccccc1)c1ncnc2c1cnn2-c1ccc(Cl)cc1 | -14.4 | -21.1% | -51.3%
CCc1ccc(C2CC(=O)Nc3cc4c(cc32)OCO4)cc1 (configuration not stated) | 72.3* | ? | -37.2%
O=C(Nc1cccc(C(F)(F)F)c1)C1CCN(c2nnc(-n3cccc3)s2)CC1 | 93.8* | -4.7% | -4.1%
COc1cccc(Cc2nc3ccccc3nc2SCC(=O)N2CCCCC2C)c1 (configuration not stated) | -6.2 | ? | -38.5%
COc1ccccc1N1CCN(c2ncc3c(n2)CCN(Cc2ccccc2F)C3)CC1 | -2.6 | -10.9% | -14.2%
Nc1ccc([N+](=O)[O-])c(C(F)(F)F)c1 | -37.8 | 1.4% | -5.6%
Cc1nc(-c2ccc(OCC(C)C)c(C#N)c2)sc1C(=O)O | -4.2 | 5.01µM*! | -81.4%
Cc1ccc(NC(=O)Cn2cc(S(=O)(=O)N3CCN(c4ccccc4F)CC3)c3ccccc3c2=O)cc1F | 7.5 | -19.9% | -15.0%
CCOC(=O)c1ccc(NC(=O)CSc2nc3cc4ccccc4cc3[nH]2)cc1 | ? | -13.3%[11.5 µM] | -4.7%
CC(C)c1ccc(CNC(=O)c2ccc(N3CCCC3)c(NC(=O)NCc3ccccc3)c2)cc1 | -31.7 | 25.1µM* | -19.4%
Cc1cccc(NS(=O)(=O)c2ccc3[nH]c(=O)[nH]c3c2)c1C | 13.3 | -15.8% | -18.0%
CC(=O)c1ccc(NS(=O)(=O)c2ccc3[nH]c4c(c3c2)CCCC4)cc1 | 19.6 | -0.2% | -24.2%
CCC(=O)N1c2ccc(S(=O)(=O)NCc3cccc(OC)c3)cc2CC1C (configuration not stated) | 45.4 | ? | -22.8%
CC(=O)c1ccc(NC(=O)CSc2ccc(-c3cccs3)nn2)cc1 | 7.0 | 14.2% | 12.9%
COc1ccc(-n2ccnc(NCCc3ccc(S(N)(=O)=O)cc3)c2=O)cc1Cl | ? | -38.9% | -23.7%
CC/C=C(\C(=O)N[C@@H]1C(=O)N2C(C(=O)OCOC(=O)C(C)(C)C)=C(COC(N)=O)CS[C@H]12)c1csc(N)n1 | -24.3 | 5.9% | 1.5%
C/C=C(/C(=C/C)c1ccc(OC(C)=O)cc1)c1ccc(OC(C)=O)cc1 | 42.4 | -11.4% | -9.7%
O=C(Cn1nc(N2CCN(c3ccccc3)CC2)ccc1=O)Nc1ccc(F)cc1F | -9.3 | 14.9% | -11.4%
Cc1c(C(=O)Nc2ccc(N3C[C@@H](C)O[C@@H](C)C3)nc2)cccc1-c1ccc(OC(F)(F)F)cc1 | · | 5.8% | 4.2%
COc1ccc(N2CCN(C(=O)c3cccc(-n4c(C)nc5cccnc54)c3)CC2)cc1 | 27.9 | ? | -21.9%
Cc1cccc(NS(=O)(=O)c2ccc(-n3cccn3)cc2)c1C | 72.6* | ? | -45.4%
COc1ccc(C2(CNC(=O)C(=O)Nc3ccc(F)cc3)CCCC2)cc1OC | -3.2 | -21.4% | 2.0%
O=C(Nc1ccc(C(F)(F)F)cc1)c1cc(S(=O)(=O)NC2CCCCCC2)ccc1F | 5.0 | 28.2µM* | -74.7%
Cc1ccccc1C(C(=O)NC1CCCCC1)N(C(=O)Cn1ccnc1C)c1cccc(F)c1 (configuration not stated) | · | 7.5% | ?
Cc1ccc(NS(=O)(=O)c2ccc3[nH]c4c(c3c2)CCCCC4)cc1 | 13.8 | ? | -32.4%
COc1cc(C(=O)Nc2cc3c(cc2C)n(C)c(=O)c(=O)n3C)cc(OC)c1OC | 8.3 | 6.4% | -8.9%
